Measurements published in the supplement of paper PMC6522484.
± gives the standard deviation of the averaged measurements.

Legend:
DLD1 [1] = assay: cell viability (CellTiter-Glo) relative to plate median (fraction of plate median); higher = more viable cells; details: 5 µM; treatment time 24 h; reporter: 7TFP
Outline: (§1)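 Per-well firefly luciferase or CellTiterGlo luminescence, normalised to the plate median, is what is reported. It was measured in colorectal cancer cells with stable lentiviral TCF/Wnt firefly luciferase reporters after a 24 h treatment with library compounds at a final 5 µM. The mean of two independent replicates is given.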

HCT116 = assay: as above; details: 5 µM; treatment time 24 h; reporter: TCF4/Wnt
Outline: as §1

SW480 [2] = assay: as above; details: 5 µM; treatment time 24 h; reporter: 7TFP
Outline: as §1

DLD1 [3] = assay: TCF/Wnt firefly luciferase reporter signal relative to plate median (fraction of plate median); higher = higher Wnt reporter signal; details: 5 µM; treatment time 24 h; reporter: 7TFP
Outline: as §1

SW480 [4] = assay: as above; details: 5 µM; treatment time 24 h; reporter: 7TFP
Outline: as §1

Row | SMILES | cell viability (DLD1 [1]) | cell viability (HCT116) | cell viability (SW480 [2]) | TCF/Wnt firefly luciferase reporter signal (DLD1 [3]) | TCF/Wnt firefly luciferase reporter signal (SW480 [4])
1 | C[C@]12CC[C@@H](O)C[C@H]1CCc1ccccc12 [3alpha-HYDROXY-4,4-BISNOR-8,11,13-PODOCARPATRIENE] | 1.03 ± 0.08 | 1.01 ± 0.27 | 1.03 ± 0.014 | 0.971 ± 0.022 | 1.15 ± 0.064
2 | C[C@@H]1C(=O)O[C@H]2C[C@@]34[C@H]5C[C@@H](C(C)(C)C)[C@]36[C@@H](OC(=O)[C@@H]6O)O[C@@]4(C(=O)O5)[C@]21O | 1.07 ± 0.021 | 1.11 ± 0.064 | 0.99 ± 0.015 | 1.15 ± 0.021 | 1.03 ± 0.11
3 | CC1(C)C(O[C@@H]2OC[C@@H](O)[C@H](O)[C@H]2O)CC[C@]23CC24CC[C@]2(C)[C@@H]([C@@]5(C)CC[C@@H](C(C)(C)O)O5)[C@H](O)C[C@@]2(C)C4C[C@@H](O[C@@H]2O[C@H](CO)[C@@H](O)[C@H](O)[C@H]2O)C13 (stereo not given in full) | 0.987 ± 0.033 | 0.961 ± 0.016 | 0.9815 ± 0.0064 | 1 ± 0.011 | 1.075 ± 0.0071
4 | O=C1c2ccccc2C(=O)c2c(O)c(O)cc(O)c21 | 1.02 ± 0.052 | 0.96 ± 0.14 | 1.09 ± 0.092 | 1.17 ± 0.028 | 0.873 ± 0.044
5 | NC(=O)N1c2ccccc2C=Cc2ccccc21 | 0.931 ± 0.098 | 1.01 ± 0.029 | 1.004 ± 0.0092 | 1.05 ± 0.042 | 0.937 ± 0.17
6 | COC1C(OC(C)=O)C(C)OC(OC2C(Oc3cccc4c(OC(C)=O)c5c(=O)oc6ccc(C)c7c(=O)oc(c34)c5c67)OC(C)C(OC(C)=O)C2OC(C)=O)C1OC(C)=O (stereo not given) [Chartreusin-pentaacetate] | 0.99 ± 0.028 | 1.04 ± 0.14 | 0.932 ± 0.03 | 1.095 ± 0.0071 | 1.1 ± 0.11
7 | CC(C)[C@H](NC(=O)[C@H](Cc1ccc(O)cc1)NC(=O)[C@@H](NC(=O)C(F)(F)F)C(C)C)C(=O)O | 0.957 ± 0.028 | 0.94 ± 0.021 | 0.969 ± 0.025 | 0.842 ± 0.12 | 0.845 ± 0.035
8 | O=c1cc(CO)occ1O [Kojic acid (Biofocus)] | 0.943 ± 0.08 | 1.02 ± 0.083 | 0.994 ± 0.093 | 1.21 ± 0.13 | 1.12 ± 0.035
9 | NCC[C@H](O)C(=O)N[C@@H]1C[C@H](N)[C@@H](O[C@H]2O[C@H](CN)[C@@H](O)[C@H](O)[C@H]2O)[C@H](O)[C@H]1O[C@H]1O[C@H](CO)[C@@H](O)[C@H](N)[C@H]1O | 1.01 ± 0.014 | 1 ± 0.037 | 0.995 ± 0.036 | 0.821 ± 0.11 | 0.905 ± 0.12
10 | O=C(/C=C(\O)c1ccccc1)c1ccccc1O [2',beta-DIHYDROXYCHALCONE] | 1.07 ± 0.16 | 1.17 ± 0.16 | 1.08 ± 0.014 | 1.01 ± 0.17 | 1.1 ± 0.021
11 | CCSC(=N)N | 0.954 ± 0.046 | 0.948 ± 0.073 | 0.9995 ± 0.00071 | 0.99 ± 0.028 | 0.963 ± 0.031
12 | COc1ccc2c(c1)[C@@]1(C)CC[C@@H](O)C[C@@H]1CC2 [12-METHOXY-4,4-BISNOR-5alpha-8,11,13-PODOCARPATRIEN-3-OL] | 1.02 ± 0.014 | 1.1 ± 0.13 | 0.984 ± 0.037 | 1.03 ± 0.11 | 0.937 ± 0.021
13 | O=C1c2c(O)ccc(O)c2C(=O)c2c(NCCNCCO)ccc(NCCNCCO)c21 | 1.09 ± 0.078 | 0.635 ± 0.19 | 0.997 ± 0.018 | 0.936 ± 0.03 | 0.436 ± 0.04
14 | C=C1CCC2C(CC2(C)C)C(=O)CCC1O (stereo not given) | 0.969 ± 0.037 | 0.962 ± 0.023 | 0.97 ± 0.0014 | 0.932 ± 0.025 | 0.9285 ± 0.0064
15 | O=NN(CCCl)C(=O)NCCCl | 1.05 ± 0.014 | 1.06 ± 0.05 | 1.04 | 1.19 ± 0.021 | 1.045 ± 0.0071
